# Shown are actives, neighbours in structure and some others; about 11% of the full set was active somewhere.
# HPGD inh = HPGD (human) dehydrogenase inhibition; purified HPGD, NADH fluorescence kinetic, PGE2 substrate; Potency, µM, for inactives: at the highest dose activity change, negative = inhibition, hits mostly inhibitors; AID 894; P15428; 150,000 compounds, 4.3% hits; note: potency is the fitted concentration of half-maximal effect
# Target sequence (P15428 whole entry, looked up): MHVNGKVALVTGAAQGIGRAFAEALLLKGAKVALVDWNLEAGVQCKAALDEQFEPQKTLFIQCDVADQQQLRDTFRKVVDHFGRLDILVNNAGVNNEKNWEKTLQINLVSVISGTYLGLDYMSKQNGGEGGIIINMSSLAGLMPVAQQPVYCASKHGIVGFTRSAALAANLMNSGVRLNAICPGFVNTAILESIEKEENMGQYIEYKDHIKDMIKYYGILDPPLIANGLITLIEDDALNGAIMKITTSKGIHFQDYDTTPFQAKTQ
#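 20 nM HPGD preincubated 15 min at room temperature with compound in 50 mM Tris-HCl pH 8, 0.01% Tween 20. Started with 1 mM NAD+ and 30 uM prostaglandin E2; NADH fluorescence (360/450 nm) read 5 times over 30-s intervals, last minus first.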
# PNC assembly inh = blocks assembly of the perinucleolar compartment; PC3M PTB-GFP, PNC prevalence imaging, 16 h; hits give low values; activity change (PNC), negative = inhibition, % at 10 µM; AID 2417; 140,000 compounds, 3.1% hits;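 active = readout at or below -70, meaning at least 70% loss of cells showing the perinucleolar compartment, a nuclear body marking cancer cells; inconclusive = readout between -30 and a set limit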;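 note: plate controls were DMSO wells for no effect and camptothecin positive control wells for full effect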
#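 Read-out is percentage of cells bearing a perinucleolar compartment, from automated 20x imaging of fixed, Hoechst-stained PC3M PTB-GFP cells. Cells were seeded 4 h, then exposed 16 h to compound (23 nl of library stock) in duplicate plates.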
# 12-hLO inh = 12-hLO (ALOX12) enzyme inhibition; purified 12-hLO, xylenol orange hydroperoxide absorbance; Potency, µM (highest dose often 57.1 µM), for the others: at the top dose activity change, negative = inhibition, hits mostly inhibitors; 150,000 compounds, 0.12% hits; active = well fitted curve in the direction sought with a large enough effect; inconclusive = small, poorly fitted or top-dose-only effect, or another doubt; inactive = no such curve, though single readings can be large; an effect the other way counts as inactive or inconclusive; note: potency is the fitted concentration of half-maximal effect; nearly all actives have a fitted effect of over 55% in size
#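 Hydroperoxide formation by human 12-lipoxygenase from 40 uM arachidonic acid was followed colorimetrically via ferric-xylenol orange complex, using the 573/405 nm absorbance ratio. Enzyme concentration was 150 nM, with 30 min reaction at room temperature.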
# IMPase Li cell = membrane-permeable IMPase blocker, potentiated with lithium; CHO-M1 cells, IP1 TR-FRET (IP-One), carbachol + lithium; Potency, µM (doses to about 59.4 µM), for inactives: at the top dose activity, negative = IMPase inhibition, most hits filed as inhibitors; 210,000 compounds, 0.35% hits; AID 1457; active = well fitted curve in the direction sought with a large enough effect; inconclusive = small, poorly fitted or top-dose-only effect, or another doubt; inactive = no such curve, though single readings can be large; an effect the other way counts as inactive or inconclusive;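 note: IP1 builds up when IMPase is blocked and the TR-FRET signal falls; potency is the fitted concentration of half-maximal effect; plate controls were basal vehicle for no effect and high inhibitor control for full effect; nearly all actives have a fitted effect of over 50% in size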
#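 Concentration–response in CHO-M1 cells, lithium-potentiated; 30 min at 37C. IP1 detected by competitive TR-FRET after 10 min lysis at RT. Hill-fitted AC50.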
# IMPase cell inh = cell-permeable inhibitors of inositol monophosphatase (IMPase); CHO-M1 cells, IP1 accumulation, HTRF TR-FRET ratio; AID 901; P97697; 120,000 tested, under 10 active; inhibition (IP1 accumulation), % at 46.1 µM; active = well fitted curve in the direction sought with a large enough effect in the signal ratio, not every such curve was filed as active; inconclusive = small, poorly fitted or top-dose-only effect, or a change in a side signal; inactive = no such curve, though single readings can be large or run the other way; the % refers to the signal ratio;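 note: cells stimulated with carbachol in lithium chloride buffer; plate controls were DMSO basal wells for no effect and reference inhibitor wells for full effect; higher means more IMPase inhibition seen as more IP1 and lower FRET ratio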
# Target sequence (P97697 whole entry, looked up): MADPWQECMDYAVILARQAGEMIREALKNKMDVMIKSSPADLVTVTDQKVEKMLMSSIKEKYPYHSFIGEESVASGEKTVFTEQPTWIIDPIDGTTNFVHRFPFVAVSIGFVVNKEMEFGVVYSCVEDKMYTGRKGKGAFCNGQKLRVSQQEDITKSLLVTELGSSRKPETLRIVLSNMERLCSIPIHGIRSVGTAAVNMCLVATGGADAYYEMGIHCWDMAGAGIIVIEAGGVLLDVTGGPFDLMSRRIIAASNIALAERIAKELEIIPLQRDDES
#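 Cellular IMPase inhibition is scored as a rise in cytosolic IP1, detected by competitive TR-FRET between d2-labelled IP1 and a europium anti-IP1 antibody. M1-expressing CHO cells were stimulated with carbachol for 30 min at 37C, with lithium (50 mM LiCl) present in the buffer.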
# ALDH1A1 inh = ALDH1A1 (human) enzyme inhibition. Purified ALDH1A1, NADH fluorescence, propionaldehyde substrate. Potency, µM (titrated, usually from 75.3 µM), inactives show at the top dose activity, negative = inhibition, usual class: inhibitors. 220,000 compounds, 7.3% hits;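 note: potency is the fitted concentration of half-maximal effect; plate controls were no enzyme wells and a reference inhibitor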
# * = called active by the depositor; ? = inconclusive; · = no result shown; [ ] = remark or other dose. Unless noted, calls come from the whole dose curve; as a rule, active = well fitted inhibition curve with a large enough effect (not every such curve was filed as active); inconclusive = small, poorly fitted or top-dose-only effect, or another doubt; inactive = no such curve, though single readings can be large or run the other way. Unless noted, % is set by controls: 0 for no effect and ±100 for the full control effect.
SMILES,HPGD inh,PNC assembly inh,12-hLO inh,IMPase Li cell,IMPase cell inh,ALDH1A1 inh
CCCCOC(=O)Nc1ccccc1C(=O)N1CCCC1,-1.3%,-113.4*,0.3%,-3.4%,·,?
CCc1nnc(NS(=O)(=O)c2ccc(N=Cc3c(C)[nH]n(-c4ccc(Cl)cc4)c3=O)cc2)s1,?,0.0,-2.2%,21.1%,·,?
CSCCNC(=O)c1ccc(C(C)(C)C)cc1,14.1µM*,-22.3,-1.7%,-1.8%[38.3 µM],2.1,-8.6%
CC(C)=CC(=O)Nc1nc2ccc([N+](=O)[O-])cc2s1,·,·,·,5.6%,·,0.4%
COc1ccc2c(c1)c1nnc(SCC(=O)N3CCCCC3C)nc1n2C (stereo not given),15.8µM*,-16.9,-4.8%,13.8%[38.3 µM],6.8,?
O=C(CSc1nc2ccccc2s1)c1cc2ccccc2o1,22.4µM*,11.9,-10.3%,-7.7%[38.3 µM],-1.1,?
COc1cc2c(CCNC(C)=O)c[nH]c2cc1Cl,-9.8%,·,-3.2%,2.8%,-7.6,7.2%
Cn1c(-c2ccccc2)c(O)c(=O)c2ccccc21,·,·,·,·,·,-6.3%[13.5 µM]
CN=CC1=C(O)c2ccccc2C1=O,-7.1%,67.1,0.1%,11.2%[38.3 µM],7.9,-1.1%
CC(C)c1cc(N2CCC(=O)NC2=O)cc(C(=O)O)c1O,?,-113.8*,-2.5%,-7.7%,·,?
NC(=O)c1cccc(N)c1,?,·,-3.4%[0.00818 µM],6.1%,4.0,?
Fc1ccccc1C(c1nnnn1C1CCCC1)N1CCN(Cc2ccccc2)CC1 (stereo not given),1.9%,-22.7,-0.9%,10.9%,19.0,?
Cc1ccc(NC(=S)NC(C)CCc2ccccc2)cc1C (stereo not given),-4.0%,16.7,-20.9%,9.9%,·,-11.9%
CCC(OC(=O)c1ccco1)C(=O)NCc1ccc(C)cc1 (stereo not given),28.2µM*,35.9,-4.4%,-2.1%[38.3 µM],3.6,-2.8%
CCOc1ccc(C(=O)Nc2c(C(=O)c3ccc(OC)cc3)oc3ccccc23)cc1,·,·,·,·,10.9,·
CCS(=O)(=O)c1ccc(Sc2nncn2C)c([N+](=O)[O-])c1,·,·,·,5.8%,·,22.4µM*
Cc1ccc(C)c(OCCn2cc(C(=O)c3cccs3)c3ccccc32)c1,·,·,·,·,17.5,·
CO[C@H]1C=CO[C@@]2(C)Oc3c(C)c(O)c4c(O)c(c(C=NN5CCN(C)CC5)c(O)c4c3C2=O)NC(=O)C(C)=CC=C[C@H](C)[C@H](O)[C@@H](C)[C@@H](O)[C@@H](C)[C@H](OC(C)=O)[C@@H]1C,25.1µM*,-114.6*,-26.8%,40.1%,·,?
O=C(NCCSc1c[nH]c2ccccc12)c1ccc(Br)o1,7.08µM*,-119.3*,-3.3%,7.6%,4.1,-10.7%
Cc1cc(C)c2nc(N3CCN(C)CC3)c(C#N)cc2c1,?,?,-3.1%,28.2µM*,-19.8,?
COc1ccc(NC(=O)CSc2nc(-c3ccc(OC)c(OC)c3)[nH]c2-c2ccc(C)cc2)cc1,·,·,·,·,-6.4,·
COC(=O)[C@@]1(Cc2ccccc2)C=C[C@@H](C)N1C(C)=O,-8.8%,·,1.8%,-3.1%,·,?
COc1cccc(/C=C/C2=CC3(C)CC2(C)C(c2cccc(OC)c2)CC3=O)c1 (stereo not given),·,·,·,·,·,1.5%[13.5 µM]
Cc1cccc(Oc2nc3ccccn3c(=O)c2/C=C(\C#N)c2nc3ccccc3s2)c1C,·,·,·,·,0.5,·

# Screening results (PubChem BioAssay)
